The text below walks through data of PubChem BioAssay AID485346 (Sanford-Burnham Center for Chemical Genomics, 2010).

Structures are written as SMILES. Among all 330,000 compounds or so, about 10,000 (3%) were called active. The entries come from a sample that favours actives as a whole. Unmarked numbers belong to inactive results.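 The calls were made as follows: active = inhibition of at least 50% at 8 µM in the primary screen; inactive = the rest.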

The target in this assay is Protein Mdm4 (Homo sapiens) + E3 ubiquitin-protein ligase Mdm2 (Homo sapiens) (UniProt O15151+Q00987). As to the kind of experiment: disruptors of Mdm2/MdmX RING complex – cell-based, luminescence, split luciferase, SaOS-2, uHTS, primary screen (AID 485346). The conditions noted are these: SaOS-2 split-luciferase Mdm2/MdmX complementation, at 8 µM, stronger effect = higher value.
Chain of Protein Mdm4 (Homo sapiens) + E3 ubiquitin-protein ligase Mdm2 (Homo sapiens) (O15151 whole entry, looked up): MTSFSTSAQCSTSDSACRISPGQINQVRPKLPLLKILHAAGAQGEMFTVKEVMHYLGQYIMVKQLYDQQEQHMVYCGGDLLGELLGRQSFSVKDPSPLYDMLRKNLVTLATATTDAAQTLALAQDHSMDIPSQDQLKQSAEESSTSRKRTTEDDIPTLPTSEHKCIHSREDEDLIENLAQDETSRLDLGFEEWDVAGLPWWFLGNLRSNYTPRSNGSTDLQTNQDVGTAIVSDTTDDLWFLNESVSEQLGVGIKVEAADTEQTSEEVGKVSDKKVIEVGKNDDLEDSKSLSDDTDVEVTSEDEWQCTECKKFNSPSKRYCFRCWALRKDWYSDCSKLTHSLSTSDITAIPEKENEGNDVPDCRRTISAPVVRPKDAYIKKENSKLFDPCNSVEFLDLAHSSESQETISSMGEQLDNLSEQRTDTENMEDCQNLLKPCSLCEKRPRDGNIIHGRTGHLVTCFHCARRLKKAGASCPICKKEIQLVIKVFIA
Chain of Protein Mdm4 (Homo sapiens) + E3 ubiquitin-protein ligase Mdm2 (Homo sapiens) (Q00987 whole entry, looked up): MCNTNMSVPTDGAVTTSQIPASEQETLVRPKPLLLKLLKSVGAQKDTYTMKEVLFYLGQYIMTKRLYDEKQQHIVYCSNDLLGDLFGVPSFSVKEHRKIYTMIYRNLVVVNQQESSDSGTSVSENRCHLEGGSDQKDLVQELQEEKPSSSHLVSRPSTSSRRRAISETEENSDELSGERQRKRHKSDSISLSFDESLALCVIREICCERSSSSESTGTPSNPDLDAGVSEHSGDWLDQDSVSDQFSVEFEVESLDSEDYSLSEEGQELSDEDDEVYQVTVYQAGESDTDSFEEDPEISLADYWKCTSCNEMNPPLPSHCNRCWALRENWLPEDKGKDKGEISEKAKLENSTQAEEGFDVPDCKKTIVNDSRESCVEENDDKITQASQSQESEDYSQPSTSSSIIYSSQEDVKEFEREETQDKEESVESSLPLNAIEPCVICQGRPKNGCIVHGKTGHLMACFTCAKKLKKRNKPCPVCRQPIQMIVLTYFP
Turning to `C=CCOCCN(C)C1=NS(=O)(=O)c2ccccc21`, the inhibition (as a rule, the change of the read-out against control, counted positive when it falls) is 5.66%.

In the case of `CCc1nn(-c2cc(Oc3cccc4ccccc34)nc(-c3ccccc3)n2)c(N)c1C#N`, the inhibition is 86.8% (active).

As for `COC(=O)c1sccc1NC(=O)COc1ccc(Cl)cc1`, the inhibition is -7.02%.

In the case of `CCCCn1c(N)c(N(CCOC)C(=O)c2cccc(OCc3ccccc3)c2)c(=O)[nH]c1=O`, the inhibition is -6.7%.

Regarding `Cc1cccc2sc(N(CCCN(C)C)C(=O)CCS(=O)(=O)c3ccccc3)nc12`, the inhibition is 98.7% (active).

`Oc1ccccc1CN1CCN(C(c2ccccc2)c2ccccc2)CC1`: the inhibition was 19.1%.

With `COc1ccc(C(C)=O)cc1CSc1nc2nc(C)cc(C)n2n1`, the inhibition was -8.43%.

For the molecule `Oc1[nH]c2ccc(Br)cc2c1N=Nc1nn[nH]n1`, the inhibition is 13.6%.

`CN1CCN(CCCNC(=O)c2ccc(/C=C3\Oc4ccccc4N(Cc4ccc(Cl)cc4)C3=O)cc2)CC1`: the inhibition was 99.3% (active).

As for `O=C(COC(=O)c1cnccn1)Nc1ccc(Cl)cc1C(F)(F)F`, the inhibition is -11.4%.

As for `Cc1nc(Nc2ccc(S(=O)(=O)N3CCCC3)cc2)c2nnn(Cc3ccccc3)c2n1`, the inhibition was 3.4%.

Turning to `CCCn1nc(C(=O)NNC(=O)CSCC(=O)Nc2cc(C)on2)c2ccccc2c1=O`, the inhibition is -23.6%.

Consider `COc1ccc2[nH]c3c(c2c1)CCN1C(=O)C(CC(=O)NCCCN(C)C)C[C@H](C(=O)N2CCOCC2)[C@@]31CCC1CCCC1` (stereo not given in full), for which the inhibition was -3.6%.

Take `COc1ccc(C#Cc2c(-c3ccc(OC)cc3)oc3ccc(-c4ccc5c(c4)OCO5)cc23)cc1`: the inhibition is -2.23%.

Take `COc1ccc(-c2cc(C(=O)NCCCN3CCCC3=O)c3ccccc3n2)cc1OC`: the inhibition is 8.93%.

As to `CC(=O)C1=C(C)NC2=C(C(=O)CC(C)(C)C2)C1C` (stereo not given), the inhibition was 14.7%.

As to `Cc1csc2ncc(C(=O)N(Cc3ccccc3)c3ccccn3)c(=O)n12`, the inhibition was 0.705%.

As for `OCC1(CCOc2ccccc2)CCN(Cc2cn[nH]c2-c2ccccc2)CC1`, the inhibition was 12.6%.

Consider `Cc1cccc(C(=O)N2CCCC(Nc3ccc(C(C)C)cc3)C2)n1` (stereo not given), for which the inhibition is -5.26%.

Take `COc1ccc(S(=O)(=O)N2CCCCCC2)cc1NC(=O)Cc1ccc(OC)c(OC)c1`: the inhibition is 7.01%.

Take `COc1cc([N+](=O)[O-])ccc1NC(=O)CN1CCCC1`: the inhibition is -4.27%.

For `COc1ccc(NC(=O)CN(C)C(=O)c2cccc(S(=O)(=O)N3CCN(c4ccccc4)CC3)c2)cc1`, the inhibition was 17%.

On to `O=C(CN1C(=O)NC(Cc2c[nH]c3ccccc23)C1=O)Nc1ccccc1C(F)(F)F` (stereo not given), for which the inhibition is -9.67%.

For the molecule `COc1ccc(-c2cc3ncccc3cn2)cc1`, the inhibition was -99.3%.

With `O=C(Cc1ccccc1)Nc1cccc(NC(=O)c2ccccc2)c1`, the inhibition was 4.35%.

As to `CC(C)n1cnc2c(Nc3cccc(Cl)c3)nc(N(CCO)CCCO)nc21`, the inhibition was 88.9% (active).

On to `O=C(NCCS(=O)(=O)N1CCN(c2ccc(F)cc2)CC1)c1ccc2c(c1)OCO2`, for which the inhibition is 7.26%.

In the case of `CCNCCC(=O)N1c2ccccc2Sc2ccc(NC(=O)OCC)cc21`, the inhibition is 11.1%.

Consider `Cc1cc(C)n(CCNCc2c(C(=O)N3C[C@@H](C)O[C@@H](C)C3)nc3ccc(Cl)cn23)n1`, for which the inhibition was 6.66%.

`COc1ccccc1N(C)C(=O)c1cc(S(=O)(=O)N2CCc3ccccc32)cn1C`: the inhibition is 14.1%.

Regarding `CCOc1ccc(C(C)=O)cc1COC(=O)c1cnc(Cl)c(Cl)c1`, the inhibition was 97.4% (active).

In the case of `CCN(C[C@H]1N[C@@](Cc2ccccc2)(C(=O)OC)[C@H]2C(=O)N(Cc3ccccc3)C(=O)[C@@H]12)C(=O)c1ccc(C)cc1`, the inhibition was 0.772%.

As for `O=C(COC(=O)/C=C/c1ccc(Br)o1)Nc1cccc(S(=O)(=O)N2CCOCC2)c1`, the inhibition was 26.4%.

`COc1ccc2[nH]c(=O)c(CN(Cc3cccnc3)S(=O)(=O)c3ccccc3F)cc2c1`: the inhibition is 63.9% (active).

With `Cc1cccc(NC(=O)c2ccc(S(=O)(=O)N(C)CC3CCCO3)cc2)c1C` (stereo not given), the inhibition was 17.9%.

Turning to `CCOc1cc(N2CCOCC2)c(OCC)cc1NC(=O)c1cc(C)nc2ccccc12`, the inhibition was -16.5%.

For the molecule `CCO[C@H]1OC(C(=O)O)=C[C@@H](C2CCCCC2)[C@@H]1CCCO`, the inhibition was -5.58%.

As to `COc1cc2c(cc1OC)CN(C(=O)c1cc(=O)c3ccccc3o1)CC2`, the inhibition was 49.8%.

Take `O=C(Cc1ccc(-c2ccccc2)cc1)NC(c1ccccc1)c1ccccc1`: the inhibition was 6.83%.

Take `COc1ccc(CNS(=O)(=O)c2ccc(-c3cnc(C4CC4)o3)cc2)cc1`: the inhibition was 15.3%.

With `COc1cc(C)cc(CN2CCC(Cc3ccccc3)CC2)c1O`, the inhibition was -29.4%.

Turning to `COc1ccccc1-c1nnc2n1N=C(c1ccc(OC(F)F)c(OCC3CC3)c1)CS2`, the inhibition was 23.3%.

With `CCN(CC(=O)Nc1ccccc1C(=O)NC1CC1)Cc1cccs1`, the inhibition is 30.2%.

In the case of `CCCn1nc(C(=O)Nc2ccc3nc(C)sc3c2)c2ccccc2c1=O`, the inhibition is 65.5% (active).

`O=c1c2ccccc2nc2n1C(CSCc1cccc(C(F)(F)F)c1)CS2` (stereo not given): the inhibition is 0.237%.

In the case of `Cc1c(Br)c([N+](=O)[O-])nn1CC(=O)Nc1sc2c(c1C(=O)OC(C)C)CCC(C)C2` (stereo not given), the inhibition is 23.2%.

On to `CCc1ccccc1NC(=O)[C@@H]1CCC(=O)N1C1OC(=O)c2c1ccc(OC)c2OC` (stereo not given in full), for which the inhibition is 18.1%.

As for `CCC12CN3CC(CC)(CN(C1)C31C(=O)N(C)c3ccc(C)cc31)C2=O` (stereo not given), the inhibition is 5.2%.

Consider `CC1Cc2ccccc2N1S(=O)(=O)c1cccc(C(=O)NCC(c2ccco2)N2CCCC2)c1` (stereo not given), for which the inhibition is 6.48%.

With `O=S(=O)(O)Oc1c[nH]c2ccccc12`, the inhibition was 12.5%.

As to `O=C(COc1ccccc1O)NC1CCCC1`, the inhibition is 7.91%.

Take `c1ccc(CSc2ncnc3c2sc2nc(N4CCOCC4)c4c(c23)CCCC4)cc1`: the inhibition was 2.45%.

As for `COc1ccc(-c2n[nH]c(C)c2-c2ccc(OC)c(OC)c2)c(O)c1`, the inhibition was 62.5% (active).

Turning to `COc1cc(CC(=O)Nc2nc(-c3ccc(F)c(F)c3)cs2)cc(OC)c1OC`, the inhibition is 28.8%.

In the case of `CN=c1scc(-c2cc(OC)ccc2OC)n1/N=C/c1c(C)[nH]c2ccccc12`, the inhibition is 20.3%.

Turning to `CCC(=O)c1ccc(OCC(O)Cn2nc(C)c(C(C)=O)c2C)cc1` (stereo not given), the inhibition was 4.82%.

For `O=C1NC(Nc2nc3ccccc3s2)(C(F)(F)F)C(=O)N1C1CCCCC1` (stereo not given), the inhibition was 66.2% (active).

For `CNC[C@@H]1Oc2c(NS(C)(=O)=O)cccc2C(=O)N([C@@H](C)CO)C[C@H]1C`, the inhibition was -13.4%.

Turning to `COc1cc(/C=C2\Oc3ccc(C#Cc4ccc(O)cc4)cc3C2=O)cc(OC)c1`, the inhibition is 62.4% (active).

With `CCCCNC(=O)C(C)N(CCN(C)C)C(=O)CCCCCN1C(=O)NC(c2ccc(Cl)cc2)C(C(=O)OCc2ccccc2)=C1C` (stereo not given), the inhibition is 97.4% (active).

On to `CNC[C@H](CC1CCCCC1)NC[C@H](NCCC1CCCC1)[C@H](C)O`, for which the inhibition was 99.7% (active).

As to `Cc1ccc(CN2CC(C(=O)N3CCN(S(=O)(=O)c4ccccc4)CC3)CC2=O)cc1` (stereo not given), the inhibition was -7.06%.

As for `CC(C)=CCc1c(O)c(CC=C(C)C)c2occ(-c3ccc(O)cc3)c(=O)c2c1O`, the inhibition was 45.8%.

For the molecule `CC1CCCN(CC(O)COCc2ccccc2)C1` (stereo not given), the inhibition is 3.39%.

`COc1ccc(NC(=O)c2cc(-c3cc(OC)c(OC)c(OC)c3)nc3ccccc23)c(OC)c1`: the inhibition is 61.6% (active).

`C/C(=C(\C#N)C(=O)NCCCN1CCOCC1)N(C)C`: the inhibition is 13.1%.

In the case of `CCOC(=O)/C(C#N)=C\c1c(C)cc(C)c(COC(C)=O)c1C`, the inhibition is 14.2%.

As to `C[C@H](CO)N1C[C@H](C)[C@@H](CN(C)S(=O)(=O)c2ccc(F)cc2)Oc2ccc(NC(=O)CCC(F)(F)F)cc2C1=O`, the inhibition was -5.06%.

Consider `Cc1ccc(S(=O)(=O)N(Cc2ccccc2)c2ccccn2)cc1[N+](=O)[O-]`, for which the inhibition is 23.2%.

As for `CC(C)c1ccc(-c2noc(C3CCCN(S(C)(=O)=O)C3)n2)cc1` (stereo not given), the inhibition is 2.01%.

As to `COc1ccc2cc1Oc1ccc(cc1)C[C@H]1c3cc(c(OC)cc3CCN1C)Oc1c(O)c(OC)cc3c1[C@H](C2)N(C)CC3`, the inhibition was 98.4% (active).

Take `O=C1CSC(c2ccc(Cl)cc2)N1` (stereo not given): the inhibition was -16.7%.

As to `CC[n+]1cc(C)ccc1/C=C/c1ccc(N(C)C)cc1`, the inhibition is 81.1% (active).

With `CSc1nc(-c2ccccc2)nc(C(Cl)Cl)n1`, the inhibition was 101% (active).

As to `CC(C)c1nnc(NC(=O)C2CC(=O)N(CCc3ccc(F)cc3)C2)s1` (stereo not given), the inhibition is -16.4%.

For the molecule `O=[N+]([O-])c1ccccc1/C=C/CN1CCCC(CO)C1` (stereo not given), the inhibition was 3.12%.

`Cc1ccccc1NC(=O)CSc1nc2ccc(Nc3nc(N4CCOCC4)nc(N4CCOCC4)n3)cc2s1`: the inhibition was 80.5% (active).

For the molecule `O=C(CCCCCn1c(=S)[nH]c2cc3c(cc2c1=O)OCO3)N1CCN(c2ccc(F)cc2)CC1`, the inhibition is 53.5% (active).

As for `O=C(CCc1nnc(Cc2ccc3c(c2)OCO3)o1)NCCc1ccccc1Cl`, the inhibition was 6%.

`CCCc1nc(NCc2ccc3c(c2)OCO3)c2nnn(Cc3ccccc3Cl)c2n1`: the inhibition is 75.2% (active).

Consider `CC(C)C(=O)Nc1cccc(C(=O)Nc2ccc3c(c2)OCO3)c1`, for which the inhibition was -105%.

On to `Cc1c(C(=O)Nc2cccc(Cl)c2)cn2c(nc3ccccc32)c1C#N`, for which the inhibition is 60.3% (active).

As to `Cc1ccc(C(=O)C(=S)N2CCOCC2)cc1`, the inhibition is 10.1%.

Regarding `COc1ccccc1/C=N/Nc1nc(C)c(C(C)=O)s1`, the inhibition was -49.5%.

For the molecule `CCOC(=O)c1cc(NC(=O)c2ccc(Cl)cc2)c(=O)oc1-c1ccccc1`, the inhibition was 81.6% (active).

On to `CCN(C(=O)COC(=O)CCC(=O)c1cccs1)C1CCCCC1`, for which the inhibition was 18.7%.

`C=CCN1CC(C)/C(=N\O)CC1C` (stereo not given): the inhibition is 24.4%.

As for `CCOC(=O)CSc1nncc2ccc(OC)c(OC)c12`, the inhibition is 0.893%.

Turning to `Cc1cccc(NS(=O)(=O)c2cccc(C(=O)NNC(=O)c3ccccc3O)c2)c1`, the inhibition is 46%.

Take `COc1ccc(N(C(=O)c2snc(C(N)=O)c2N)C(C(=O)NC2CCCC2)c2ccco2)cc1OC` (stereo not given): the inhibition is 22.9%.
